Bioassay records as filed in PubChem.
TRHR PAM: allosteric enhancers of human TRH receptor | enhancement, % at 2 µM | 360,000 tested, 0.66% active | P34981 | AID 493056 | TRHR cells, fluo-8 calcium fluorescence, EC20 TRH enhancement; in the data active means enhancement above about 30%; further: 0% is about no effect
Target sequence (P34981 whole entry, looked up): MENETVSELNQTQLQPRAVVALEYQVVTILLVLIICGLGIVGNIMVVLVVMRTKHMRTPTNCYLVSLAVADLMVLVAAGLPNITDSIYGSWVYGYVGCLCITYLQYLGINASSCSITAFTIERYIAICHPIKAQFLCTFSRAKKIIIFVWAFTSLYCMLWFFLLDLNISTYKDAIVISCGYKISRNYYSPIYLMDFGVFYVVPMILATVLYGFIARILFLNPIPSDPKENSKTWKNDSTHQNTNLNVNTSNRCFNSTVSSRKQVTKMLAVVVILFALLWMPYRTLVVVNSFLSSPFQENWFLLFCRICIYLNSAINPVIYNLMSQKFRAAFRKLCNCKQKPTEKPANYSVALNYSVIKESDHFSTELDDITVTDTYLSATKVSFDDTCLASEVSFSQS
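TRHR-expressing cells loaded with fluo-8 calcium dye were read kinetically (ex 480/em 530) during compound addition, then stimulated with an EC20 of TRH (10 nM final). Enhancement of the Gq-mediated intracellular calcium response was scored.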
D1 agonist: human D1 receptor agonism. P21728. HEK293 T-REx D1 cells, calcium flux, agonist mode. activation, % at 2 µM. 360,000 tested, 1% active. AID 504660; further: 0% is about no effect
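Tetracycline-induced HEK293 TREx D1 cells, force-coupled to calcium signalling, were dye-loaded with a no-wash calcium kit. Compound was pin-added after a 10 s baseline. Fluorescence was read kinetically at 1 cycle/s for 180 s, with calcium rises flagged as agonism.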
TRHR ag: TRH receptor (human) agonism; TRHR cells, calcium flux fluo-8, FDSS agonist mode; activation, % at 2 µM; P34981; 360,000 tested, 0.18% active; AID 493084; further: 0% is about no effect
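In this calcium-flux screen, cells bearing human TRHR are dye-loaded with fluo-8, baselined for 10 cycles, then exposed to library compounds; positive kinetic calcium responses during the agonist phase mark hits, with TRH as control.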
D1 antag: human D1 dopamine receptor antagonism; P21728; HEK293 TREx D1 cells, calcium flux, dopamine EC80; hits give low values; activity change, negative = inhibition, % at 10 µM; 360,000 tested, 3.2% active; in the data active means activity change below about -30%; further: on the % scale 0 is the no-effect control and ±100 the full control effect
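Cells carrying a force-coupled, tetracycline-inducible human D1 receptor report calcium flux. Each well gets a 10 s baseline, compound with 180 s monitoring, then an EC80 dopamine stimulus with a second 180 s kinetic read.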
D1 potentiator: enhances dopamine response at the human D1 receptor. P21728. HEK293 TREx D1 cells, calcium flux, dopamine EC20 potentiation. potentiation, % at 10 µM. 360,000 tested, 0.036% active. AID 504651; in the data active means potentiation above about 30%; further: 0% is about no effect
LDHA block: blocks human lactate dehydrogenase A | activity change, % (values are at about 110 or 230 µM) | 480,000 tested, 0.15% active | purified LDHA, NADH/diaphorase-resazurin fluorescence; hits give low values; in the data active means activity change below about -30%;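 further: plate controls were DMSO wells for no effect and wells without enzyme for full effect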
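Human LDH5 (2 nM) was incubated with 0.06 mM NADH and 0.2 mM pyruvate for 5 min at room temperature in Tris pH 7.4. Remaining NADH was coupled through diaphorase/resazurin, and resorufin fluorescence was read at 0 and 20 min.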
Active calls of the source: *; nt = no result shown. Most compounds without a hit are left out; they make up all but 3.6% or so of the library. Unless noted, no stated cut-off is given here; in the data, active means activation above about 30%; inactive means the rest.

SMILES	TRHR PAM	D1 agonist	TRHR ag	D1 antag	D1 potentiator	LDHA block
Cc1nnsc1NC(=O)OCc1ccc(C(C)(C)C)cc1	-6	8	0	-32*	-2	-2
COc1ccc(CCOC(=O)Cc2coc3cc(C)c(C)cc23)cc1	nt	nt	nt	nt	nt	7
COc1ccc2[nH]c(C(=O)NCc3ccco3)cc2c1OC	nt	nt	nt	nt	nt	-2
Clc1ccc(N/N=C/c2cccc3ccccc23)cc1Cl	nt	nt	nt	nt	nt	3
CCN(CC)S(=O)(=O)c1ccc(S(=O)(=O)Nc2ccc(SC#N)cc2F)cc1	nt	nt	nt	nt	nt	0
O=C(c1ccc(-c2cccc(C(F)(F)F)c2)o1)N1CCCCCCC1	2	0	-1	-40*	1	-3
COc1ccc(-c2cc(C(=O)NC(C)(C)C)c3ccccc3n2)c(OC)c1	nt	nt	nt	nt	nt	6
CCC(=O)NNc1nc2c(F)cc(F)cc2s1	3	4	0	-35*	-2	4
CCOc1ccc2oc(=O)cc(CN(C)Cc3ccccc3)c2c1	nt	nt	nt	nt	nt	0
Cc1ccc(-c2csc(NC(=O)c3ccccc3F)n2)s1	nt	nt	nt	nt	nt	2
CC(=O)Nc1ccc(S(=O)(=O)N2CCC(C(=O)c3ccc(Cl)cc3)CC2)cc1	-3	7	0	-44*	-9	-6
O=S(=O)(Nc1nc2ccccc2nc1Nc1cccc(Cl)c1)c1cccs1	nt	nt	nt	nt	nt	7
CC(NCC(O)COc1ccc2ccccc2c1)c1ccccc1 (stereo unspecified)	15	42*	2	2	1	-9
C=CCOc1ccccc1CNCCc1ccc(S(N)(=O)=O)cc1	5	9	0	-10	2	-15
COc1ccc(OC)c(-c2cc(C(=O)N3CCOCC3)no2)c1	37*	0	-1	0	-5	-9
COc1ccc(C)cc1NC(=O)c1ccccc1NS(=O)(=O)c1ccc(Cl)s1	-8	24	3	-31*	-4	1
COc1ccc(C2CC(=O)N3CN(c4ccc(C)c(Cl)c4)CSC3=C2C#N)cc1 (stereo unspecified)	31*	3	0	-3	-5	1
O=C(CN1C(=O)CC(c2ccc(F)cc2)=Nc2ccccc21)NCc1ccccc1Cl	-3	3	1	-46*	2	-20
CCCN(Cc1cc(=O)[nH]c2c(OC)cccc12)C(=O)Nc1ccccc1OCC	nt	nt	nt	nt	nt	-2
COc1ccc(NC(=O)COC(=O)Cc2c[nH]c3ccccc23)cc1Cl	nt	nt	nt	nt	nt	-13
COc1cccc(CNS(=O)(=O)c2cc3c4c(c2)CCC(=O)N4CCC3)c1	11	11	-1	-8	0	-5
CCOc1ccc(Oc2ccccc2NC(=O)CSCC(=O)Nc2cc(C)on2)cc1	-7	13	0	-44*	-6	-2
O=C(NCc1ccc2c(c1)OCO2)c1cccc(Oc2ccnc(-c3ccc(F)cc3)n2)c1	nt	nt	nt	nt	nt	-2
Cc1ccccc1N1CC(C(=O)Nc2ccc(S(=O)(=O)N3CCCCC3)cc2)CC1=O (stereo unspecified)	35*	5	-1	-11	-2	2
NC(=O)/C(N=Nc1ccccc1)=N/Nc1ccccc1	-2	1	0	-55*	-13	5
SMILES	TRHR PAM	D1 agonist	TRHR ag	D1 antag	D1 potentiator	LDHA block
CCN(CC)Cc1ccccc1CNC(=O)c1cc2ccc(OC)cc2nc1C	nt	nt	nt	nt	nt	-2
CCCN(CCC)CCCNC(=O)C1CCN(c2nc3ccc(CC)cc3s2)CC1	-2	30*	3	-31*	0	-2
CC(NC(=O)CC1C=CCC1)C1CCCO1 (stereo unspecified)	nt	nt	nt	nt	nt	-1
O=C(NCCc1csc(-c2cccc(F)c2)n1)c1cccs1	-3	6	0	-62*	-5	-2
COc1ccc(NC(=O)Cc2c(C)c3c(OC)cc(C)cc3oc2=O)c(OC)c1	nt	nt	nt	nt	nt	1
Cc1ccc(NS(=O)(=O)c2cccc(Cl)c2Cl)cc1S(=O)(=O)N1CCOCC1	nt	nt	nt	nt	nt	3
COc1ccc(NC(=O)c2ccc(-c3ccccc3)cc2)cc1S(=O)(=O)N1CCOCC1	-4	6	1	-30*	-5	-12
Cc1ccc(-c2cc(C(=O)Nc3cc(C)ccc3C)[nH]n2)c(O)c1	7	-1	1	-37*	-9	-7
O=C(c1ccoc1)N1CCC2(CC1)Oc1ccc(Cl)cc1C(=O)C21CC(c2ccccc2)=NO1 (stereo unspecified)	-3	4	0	-5	-2	-1
CCN1C(=O)/C(=C/N2CCc3ccccc32)SC1=S	1	2	1	-19	0	-7
Cc1c(-c2nc(-c3ccccc3F)no2)nnn1-c1ccccc1Cl	nt	nt	nt	nt	nt	6
Cc1cccc2sc(N(CCCN(C)C)C(=O)CCc3ccccc3)nc12	16	22	5	-24	-10	2
COc1ccccc1-c1cc2nc(C)c(CCC(=O)NCc3ccc(F)cc3)c(C)n2n1	12	3	0	2	-3	-14
O=C(O)CCc1ccncc1	nt	nt	nt	nt	nt	-1
CCN(CC)CCNC(=O)c1ccc(NC(=O)Cc2ccccc2F)cc1	2	1	1	3	2	-7
CCOC(=O)c1c(NS(=O)(=O)c2cccc(OC)c2)sc2c1CCC2	5	64*	-1	-8	0	-1
O=C(Nc1sc2c(c1C(=O)NCc1cccnc1)CCCC2)c1ccco1	3	2	0	-32*	4	7
O=C(Nc1ccc(Cl)cc1)NC1CCCCC1Cc1ccco1 (stereo unspecified)	-6	5	1	-34*	-9	-1
CC(=O)Nc1ccc2c(COC(=O)[C@H](C)N3C(=O)C4CCCCC4C3=O)cc(=O)oc2c1 (stereo partly specified)	2	1	1	-10	0	1
Cc1[nH]nc2c1C1(CCOCC1)C(C#N)=C(N)O2	8	0	0	3	4	-4
O=C(O)CC(CC(=O)O)c1ccccn1	nt	nt	nt	nt	nt	-11
COc1ccc(C(=O)C[n+]2ccc3c(c2)nc(-c2cc(OC)c(OC)cc2OC)n3C)cc1	-8	1	0	-31*	-4	-2
CCCC/C(=N\NC(=O)c1ccc(Br)o1)c1ccccc1	-6	1	0	-66*	-4	-2
CCC1CCCCN1S(=O)(=O)c1ccc(NC(=O)c2cc(=O)c3cc(C)ccc3o2)cc1 (stereo unspecified)	nt	nt	nt	nt	nt	7
